# SNCA expr inhib: inhibitors of alpha-synuclein (SNCA) gene expression; AID 1671194; HEK-293 SNCA-luciferase knock-in, luminescence, 24 h; actives 0.17% (n = 140,000); Potency, µM (series often up to 57.2 µM), for the others: at the top dose activity change, negative = inhibition, actives largely listed as inhibitors;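 note: potency is the fitted concentration of half-maximal effect; plate controls were DMSO cells for no effect and cell-free wells for full effect; nearly all actives have a fitted effect of over 45% in size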
# IP6K1 inhibitor: IP6K1 kinase inhibition. AID 1645851. Q92551. IP6K1 kinase, ADP-Glo luminescence, 2 h; stronger effect = lower value. activity change, % (series mostly up to about 58 µM). actives 0.81% (n = 140,000); in the data active = activity change below about -25%
#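 ADP-Glo luminescence measures ADP made by human IP6K1 during a 2 h RT reaction with ATP/IP6 (mix at 1.3 mM/130 uM); top library doses 57.5 and 19.1 uM final.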
# HEK293 viab: counter-screen for SNCA expression inhibitors: cell viability; HEK-293-SNCA-luc viability, GF-AFC fluorescence, 24 h; Potency, µM (top dose mostly 57.1 µM), for inactives: at the highest dose activity change, negative = cytotoxicity, most hits filed as cytotoxic; actives 0.12% (n = 150,000);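 note: potency is the fitted concentration of half-maximal effect; 0% = DMSO-treated cells and -100% = medium-only wells without cells; nearly all actives have a fitted effect of over 30% in size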
#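 HEK-293-SNCA-luc cells (1500/well) plated 24 h, then exposed 24 h to a dilution series; GF-AFC added 30 min at 37C, fluorescence 405/540 nm; normalised to medium-only and DMSO wells, Hill fit.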
# FLuc inh: inhibitors of firefly (Photinus pyralis) luciferase. purified P. pyralis luciferase, luminescence, biochemical. Potency, µM (titrated, usually from 115 µM), usual class: inhibitors. actives 2.5% (n = 76,000); note: potency is the fitted concentration of half-maximal effect; nearly all actives have a fitted effect of over 65% in size
# Target sequence (P08659 whole entry, looked up): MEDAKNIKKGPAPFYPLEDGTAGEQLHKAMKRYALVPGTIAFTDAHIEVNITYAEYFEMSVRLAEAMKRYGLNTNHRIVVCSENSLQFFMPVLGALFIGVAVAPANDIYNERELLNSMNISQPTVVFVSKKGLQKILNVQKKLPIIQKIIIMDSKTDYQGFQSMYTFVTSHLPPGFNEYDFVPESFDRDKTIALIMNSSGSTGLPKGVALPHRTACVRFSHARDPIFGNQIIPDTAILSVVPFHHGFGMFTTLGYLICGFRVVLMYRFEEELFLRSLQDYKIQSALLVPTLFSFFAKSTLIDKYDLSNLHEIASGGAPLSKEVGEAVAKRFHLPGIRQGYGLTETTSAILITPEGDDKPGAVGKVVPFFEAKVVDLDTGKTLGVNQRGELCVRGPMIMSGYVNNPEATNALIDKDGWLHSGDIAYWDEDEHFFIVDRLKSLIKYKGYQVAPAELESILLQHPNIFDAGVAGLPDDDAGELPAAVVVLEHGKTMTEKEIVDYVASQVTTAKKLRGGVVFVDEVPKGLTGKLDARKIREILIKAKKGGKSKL
#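 Cell-free enzyme assay, 10nM P. pyralis luciferase, luciferin and ATP each at 10uM. Inhibition profiled over a 6-point titration, read as luminescence.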
# NIH3T3 tox: cytotoxic compounds in NIH 3T3 cells; actives 4.3% (n = 94,000); Potency, µM (top dose mostly 96.7 µM), inactives show at the highest dose activity change, negative = cytotoxicity, actives largely listed as inhibitors; NIH 3T3 viability, CellTiter-Glo ATP luminescence, 48-72 h; note: potency is the fitted concentration of half-maximal effect; nearly all actives have a fitted effect of over 55% in size
#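 Cytotoxicity is measured as loss of cellular ATP: NIH 3T3 cells (400/well) are exposed to compound for 48 or 72 hr at 37 °C, then CellTiter-Glo luminescence is imaged after 10 min at room temperature.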
# HEK293 tox: kills HEK 293 cells | HEK 293 viability, ATP luminescence (CellTiter-Glo), 48-72 h | Potency, µM (highest dose often 115 µM), inactives show at the top dose activity change, negative = cytotoxicity, most hits filed as inhibitors | actives 6.6% (n = 94,000); note: potency is the fitted concentration of half-maximal effect; nearly all actives have a fitted effect of over 60% in size
#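 250 HEK 293 cells/well; compound by pintool; incubated 48 or 72 hr at 37 degree Celsius; CellTiter-Glo added, 10 min RT, luminescence imaged.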
# The depositor's hits bear a star; i = inactive; ? = inconclusive; / = not tested or not shown; [ ] = another dose, or the depositor's remark. The list is not random: actives were taken first. Their share in the collection is about 7.3%. Unless noted, calls come from the whole dose curve; as a rule, active = well fitted curve in the direction sought with a large enough effect; inconclusive = small, poorly fitted or top-dose-only effect, or another doubt; inactive = no such curve, though single readings can be large; an effect the other way counts as inactive or inconclusive. Unless noted, % is set by controls: 0 for no effect and ±100 for the full control effect.
SMILES,SNCA expr inhib,IP6K1 inhibitor,HEK293 viab,FLuc inh,NIH3T3 tox,HEK293 tox
Cc1nn(-c2ccccn2)c(C)c1[C@@H]1C=C[C@@H](NC(=O)c2ccco2)C1,-11.9%[87.6 µM],19.8,-7.7%[87.6 µM],i,?,?
COc1cccc(OCc2nc3c(n2Cc2ccccc2)C(=O)N(Cc2cccc(Cl)c2)CCN3)c1,-23.8%,-18.8,-22.9%,i,?,25.1µM*
FC(F)(F)c1ccc2nc([C@H]3CCN(Cc4ccc(Cl)cc4)C3)[nH]c2c1,?,-9.8,?,?,?,22.4µM*
CCC(CC)NC(=O)[C@H]1CN(Cc2ccccc2)C[C@H]1C(=O)O,0.0%,7.8,6.0%,/,-0.1%,4.6%
CN(C)c1ccc(-c2ccnc(N[C@H]3CO[C@H]4[C@@H]3OC[C@@H]4NC(=O)NCc3ccccc3)n2)cc1,9.3%,16.1,7.0%,?,22.4µM*,31.6µM*
CCc1noc([C@@H]2CC(F)(F)CN2S(=O)(=O)c2cccnc2)n1,3.8%,-2.6,-9.8%,i,-0.6%,-1.8%
COc1ccc(F)cc1-c1ccc(CN2CCC(NC(=O)C3CCCCC3)C2)cc1 (centres undefined),/,-1.0,/,/,31.6µM*,44.7µM*
Cc1ccc(C)c(-n2nc(-c3c(C)nc4scc(CC(=O)NC5CCCCC5)n4c3=O)cc2C)c1,17.3%,-6.5,-8.2%,i,39.8µM*,?
CCN1C(=O)C2CC3(CCN(Cc4ccc5[nH]ccc5c4)CC3)CN2C1=O (centres undefined),3.7%,-12.2,-2.1%,i,-2.0%,-1.6%
Cc1cccc(CN2CCCC(O)(CNCc3cccc(C)n3)C2=O)c1 (centres undefined),7.5%,7.2,14.0%,i,-22.5%,-12.6%
Cc1cccc(NC(=O)N2CCCC(Cn3c(C)nc4cccnc43)C2)c1 (centres undefined),75.6%,4.0,-3.4%,i,-17.1%,-6.6%
CN(c1ccccc1)c1ccc2nnc(-c3cc(C(=O)NCc4cccnc4)ccn3)n2n1,-3.9%[87.6 µM],-6.6,-8.1%[87.6 µM],i,25.1µM*,100µM*
O=C(O)c1ccc(CN2CC(COc3ccccc3)C3(C2)CN(c2ccccc2)C3)cc1 (centres undefined),?,-0.3,-4.6%[87.6 µM],i,-21.6%[138 µM],?
CC(=O)N1CCC(N2CCC(Cc3ccc(CCC(=O)N(C)C)cc3)CC2)CC1,21.9%,12.3,?,/,-21.4%,-22.8%
CCN1CCN(c2ncnc3c2cnn3-c2cc(Cl)ccc2C)CC1,2.8%,46.5,-29.2%,/,/,/
OC1(c2csc(CN3CCOCC3)n2)CCN(CC2CCCCC2)CC1,?,6.4,1.3%[87.6 µM],i,-5.5%[174 µM],i
Cc1ccc(CN2C[C@H]3CN(Cc4cccc(OC(F)(F)F)c4)CCN3C2=O)cc1,-19.0%[87.6 µM],-0.2,-2.8%[87.6 µM],i,44.7µM*,63.1µM*
Cc1ccccc1-c1ccnc(-c2nnc(C)n2Cc2ccccc2)c1,11.8%[87.6 µM],-8.2,-11.3%[87.6 µM],i,?,79.4µM*
CCN1C(=O)C2CC3(CCN(C(=O)Nc4ccc5c(c4)OCCO5)CC3)CN2C1=O (centres undefined),74.1%,2.5,3.0%,35.5µM*,-1.6%,-16.1%
COc1ccc2nc3n(c2c1)[C@@H](CNC(=O)c1ccc(C#N)cc1)COC3,13.6%[87.6 µM],-1.3,7.3%[87.6 µM],i,89.1µM*,-11.0%[172 µM]
COc1ccc(C2Cn3cnc(C(=O)N4CCC(C(=O)Nc5ccc(F)cc5C)CC4)c3CO2)cc1 (centres undefined),48.1%,-5.8,11.1%,?,-0.6%,-9.3%
Cn1cccc1C(=O)N1CCCC(n2cc(-c3nc(C4CC4)no3)nn2)C1 (centres undefined),2.6%,7.7,3.7%,i,-11.9%,-26.6%
COc1ncccc1C(=O)N1CCC(CCC(=O)N2CCC(Cc3ccccc3)CC2)CC1,?,3.6,?,i,?,35.5µM*
COCC1CN(C2CCC2)CC12CCN(C(=O)Cc1ccccc1OC)CC2 (centres undefined),5.6%,8.5,1.7%,i,?,?
CC(C)CC(=O)N1CCOCC12CCN(Cc1ccc(C(C)C)cc1)CC2,-26.5%[87.6 µM],10.4,-14.6%[87.6 µM],i,70.8µM*,100µM*
SMILES,SNCA expr inhib,IP6K1 inhibitor,HEK293 viab,FLuc inh,NIH3T3 tox,HEK293 tox
CN1C(=O)[C@@H]2C[C@@H](CN2Cc2ccc3ccccc3n2)Oc2ccccc21,54.4%[87.6 µM],7.7,-15.5%[87.6 µM],i,79.4µM*,?
Cc1noc(C)c1CC(=O)N1CCCC1c1nc(C2CCOCC2)no1 (centres undefined),-10.6%,-2.9,-7.1%,i,-2.0%,0.9%
O=C(c1ccc(F)cc1)N1Cc2[nH]cnc2C[C@H]1c1nc(-c2ccc3c(c2)OCO3)no1,?,-12.4,-10.5%[87.6 µM],31.6µM*,?,?
CC(=O)N[C@H]1CO[C@H]2[C@@H]1OC[C@@H]2Nc1nccc(-c2cccc(F)c2)n1,?,-8.0,2.8%[87.6 µM],i,-27.8%[174 µM],?
COc1ccc(-c2nc(C)nc3c2CCN(Cc2cccc4ccccc24)CC3)cc1,-8.6%,6.0,-16.8%,i,?,39.8µM*
COc1ccccc1-c1cccc(C(=O)N2CCN([S+](=O)([O-])c3c(C)noc3C)CC2)c1,?,9.0,5.3%[12.5 µM],/,-25.9%,?
O=C(Cc1cccs1)N1CC(Oc2ccccc2-c2nc(C3CC3)no2)C1,-1.3%,-7.3,8.2%,i,-22.8%,?
Cc1ccccc1NC(=O)Nc1ccnn1C1CCN(C(=O)[C@@H](N)CO)CC1,-10.1%,2.8,-28.3%,i,-5.8%,-27.2%
Cc1ccc(-c2cc(C(=O)NCCN3CCN(C)CC3)n(C)c2)cc1,7.9%,3.0,3.2%,i,?,?
CCc1ccc(C(=O)N2CCC(Cc3nc(-c4ccc(F)cc4)no3)CC2)cc1,?,-7.7,-16.6%,i,?,?
CCCc1noc(-c2cn(C3CCN(C(=O)c4cccc(F)c4)CC3)nn2)n1,-3.2%,16.3,-11.2%,i,35.5µM*,-13.1%
Cc1ccc(Nc2ccnc(N3CCC(C(=O)NCC4CCCCCC4)CC3)n2)cc1,?,-4.2,4.9%[12.5 µM],/,17.8µM*,?
Cc1nnc(N2C(=O)c3oc4ccccc4c(=O)c3C2c2ccc(Cl)cc2)s1 (centres undefined),-11.7%,-4.3,-4.8%,/,/,/
